An excerpt weighted towards active compounds, which were near 1.6% of everything screened.
ALOX12 inh – inhibitors of human 12S-lipoxygenase ALOX12. P18054. Potency, µM (top dose mostly 108 µM), without a hit: top-dose activity change, negative = inhibition, actives largely listed as inhibitors. purified 12hLO, xylenol orange hydroperoxide absorbance. 580,000 tested, 1.1% active; further: on the % scale 0 is the no-effect control and ±100 the full control effect
Target sequence (P18054 whole entry, looked up): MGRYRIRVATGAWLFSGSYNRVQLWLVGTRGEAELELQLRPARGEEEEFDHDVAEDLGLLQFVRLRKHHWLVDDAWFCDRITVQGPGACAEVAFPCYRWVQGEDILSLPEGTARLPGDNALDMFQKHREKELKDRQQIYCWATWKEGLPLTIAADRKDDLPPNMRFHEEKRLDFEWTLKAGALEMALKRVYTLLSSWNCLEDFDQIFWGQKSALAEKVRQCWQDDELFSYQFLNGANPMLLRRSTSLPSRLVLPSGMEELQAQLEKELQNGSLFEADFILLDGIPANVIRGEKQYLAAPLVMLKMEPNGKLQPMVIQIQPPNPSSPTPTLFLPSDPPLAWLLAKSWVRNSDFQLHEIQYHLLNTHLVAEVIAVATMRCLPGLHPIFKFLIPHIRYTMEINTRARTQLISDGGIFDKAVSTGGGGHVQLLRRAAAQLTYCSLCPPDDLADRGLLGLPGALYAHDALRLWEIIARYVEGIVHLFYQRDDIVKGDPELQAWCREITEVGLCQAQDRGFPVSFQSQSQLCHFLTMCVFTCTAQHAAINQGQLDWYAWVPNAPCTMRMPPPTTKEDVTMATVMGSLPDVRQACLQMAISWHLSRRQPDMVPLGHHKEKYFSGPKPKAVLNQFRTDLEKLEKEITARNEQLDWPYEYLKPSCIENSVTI
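Hydroperoxide product was detected by ferrous iron/xylenol orange as the 573 to 405 nm absorbance ratio. Arachidonic acid at 40 uM (final) was turned over for 30 min at room temperature by 150 nM human 12hLO, pH 7.0 Hepes buffer, after 15 min compound preincubation.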
Mito fusion yeast – blocks mitochondrial division or promotes mitochondrial fusion | S. cerevisiae fusion-defective mutant growth rescue, CellTiterGlo 48 h | Potency, µM (highest dose often 46.1 µM), for inactives: at the highest dose growth rescue (activation), usual class: activators | 320,000 tested, 0.23% active | AID 485298; further: % of control where 0% means no effect; nearly all actives have a fitted effect of over 45% in size
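S. cerevisiae fusion-defective temperature-sensitive mutants (e.g. fzo1-1, mgm1-5) grown 48 h at 37C in YPEG (ethanol/glycerol non-fermentable) medium with 23 nl compound per well; growth rescue read as CellTiterGlo luminescence.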
gsp agonist – gsp mutant agonism; gsp mutant cells, cAMP HTRF, 30 min; Potency, µM (doses to about 76.9 µM), inactives show top-dose activation (cAMP increase), actives largely listed as activators; 340,000 tested, 0.13% active; active means well fitted activation curve with a large enough effect; inconclusive means small, poorly fitted or top-dose-only effect, or another doubt; inactive means no such curve, though single readings can be large or run the other way; cell line not stated here;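 further: phosphodiesterase inhibitor Ro 20-1724 added with compounds to block cAMP breakdown; nearly all actives have a fitted effect of over 60% in size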
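Cells in DMEM/10% FBS with G418 were pretreated with compounds in DMSO plus […] (300 uM stock) for 30 min at 37C. cAMP was measured by HTRF (cAMP-d2 plus anti-cAMP antibody-K) after 30 min at room temperature.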
gsp antag – antagonizes gsp, the McCune-Albright syndrome mutation; Potency, µM (top dose mostly 76.9 µM), inactives show at the highest dose activity change, negative = inhibition, hits mostly inhibitors; AID 624288; gsp-mutant cells, cAMP HTRF, 30 min; 340,000 tested, 0.4% active; calls by dose curve; cell line not stated here;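 further: intracellular cAMP measured with PDE inhibitor Ro 20-1724 present during compound exposure; on the % scale 0 is the no-effect control and ±100 the full control effect; nearly all actives have a fitted effect of over 65% in size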
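Cells in G418 medium, seeded 16-24 h, 37C; buffer exchange to DPBS + 1 mM CaCl2, 0.5 mM MgCl2, 0.05% BSA; cpds in DMSO + […] (300 uM stock), 30 min 37C; HTRF cAMP detection.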
FUS yeast rescue – rescues growth of FUS-expressing yeast | S. cerevisiae FUS-expressing, growth rescue, OD600, 24 h | Potency, µM (doses to about 76.6 µM), usual class: activators | 390,000 tested, 0.24% active | AID 1347120;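 further: plate controls were DMSO vehicle for no effect and reference control for full effect; nearly all actives have a fitted effect of over 55% in size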
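Steps: raffinose overnight preculture; dilution to OD 0.005 in 2% galactose minimal medium; compound addition (concentration series); 24hr at 30C, 99% humidity; absorbance read at 600 nm.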
* marks the source's active call; other numbers are inactive results; [ ] = another dose, or the depositor's remark. Unless noted, the call rests on the fitted dose curve; in most records, active means well fitted curve in the direction sought with a large enough effect; inconclusive means small, poorly fitted or top-dose-only effect, or another doubt; inactive means no such curve, though single readings can be large; an effect the other way counts as inactive or inconclusive. Potency means the concentration at half of the fitted maximal effect.

Results for O=C(CCc1ccccc1)NNC(=S)NC(=O)c1ccc(Cl)cc1 ?
ALOX12 inh: 13µM*; Mito fusion yeast: 4%; gsp agonist: -36%; gsp antag: -1%; FUS yeast rescue: inactive

What do the screens show for `O=C(CN1C(=O)CC(c2ccco2)Sc2ccccc21)NC1CCCCC1` (configuration not stated)?
ALOX12 inh: -37%; Mito fusion yeast: 14%; gsp agonist: 8%; gsp antag: 50µM*; FUS yeast rescue: inactive

How did Oc1ccc(/C=N/N(Cc2ccccc2)c2ccccc2)c(O)c1O do in these assays?
ALOX12 inh: 40µM*; Mito fusion yeast: -4%; gsp agonist: 3%[15.4 µM]; gsp antag: 8%; FUS yeast rescue: inactive

What do the screens show for `Cc1cnc(C(=O)N2CCOCC(CO)C2)cn1` (configuration not stated)?
ALOX12 inh: 50µM*

Results for Cc1cccc(N/N=C/c2ccc(C#N)cc2)c1 ?
ALOX12 inh: 18µM*

What do the screens show for `Cc1ccc(/C=N/NC(=O)c2ccccc2)cc1`?
ALOX12 inh: 3%

How did Cc1ccc(OCCC2CCN(C(=O)CCCC(=O)n3nc(C)c4ccccc43)C2)cc1 (configuration not stated) do in these assays?
ALOX12 inh: 8%

How did O=C(NCCc1ccccn1)c1ccc2c3c(cccc13)CC2 do in these assays?
ALOX12 inh: -30%

What do the screens show for `COC(=O)[C@@]12C[C@@H](CC(=O)NCCC(C)C)C(=O)N(Cc3cccc4ccccc34)C1=CCC(C)(C)C2`?
ALOX12 inh: inconclusive; FUS yeast rescue: 14µM*

What do the screens show for `COc1ccc(C(=O)c2c(N)c(C#N)c3n2CCCC3)cc1`?
ALOX12 inh: -17%

Results for CCNC(=O)NC(=O)C(C)OC(=O)c1cc(-c2ccco2)nc2ccccc12 (configuration not stated) ?
ALOX12 inh: 13µM*

What do the screens show for `Cc1cc2oc(C(=O)NCCc3nc(-c4ccccc4)no3)cc(=O)c2cc1C`?
ALOX12 inh: 22%

What do the screens show for `CCN(CC)c1ccc(/C=N/NC(=O)Cc2nnc(NC(=O)Nc3ccccc3)s2)cc1`?
ALOX12 inh: -9%; Mito fusion yeast: -5%; gsp agonist: 8%[15.4 µM]; gsp antag: 5%; FUS yeast rescue: 18µM*

How did Nc1ccc(-c2nc3cc(N)ccc3o2)cc1 do in these assays?
ALOX12 inh: 14%; Mito fusion yeast: -1%; gsp agonist: inconclusive; gsp antag: 15%; FUS yeast rescue: inactive

How did CC(C)Cc1noc(CSc2nc(-c3ccco3)nc3ccccc23)n1 do in these assays?
ALOX12 inh: 32%

What do the screens show for `CCCc1c(CC)c(=N)c2ccccc2n1C`?
ALOX12 inh: 5µM*; Mito fusion yeast: -6%; gsp agonist: inconclusive; gsp antag: 8%; FUS yeast rescue: inactive

How did Cc1[nH]c2ccccc2c1C(=O)CSc1ccc2c(c1)OCCCO2 do in these assays?
ALOX12 inh: 25µM*

What do the screens show for `Cc1nn2c(c1-c1ccccc1C(C)C)N(Cc1cccc(C(=O)O)c1)CCC2`?
ALOX12 inh: 0%[176 µM]

What do the screens show for `N#CC(C#N)=Cc1cc2ccccc2nc1N1CCOCC1`?
ALOX12 inh: -23%; Mito fusion yeast: -3%; gsp agonist: -3%; gsp antag: 4%; FUS yeast rescue: inactive

Results for CC1CCN(CCCNC(=O)c2cc3cc(F)ccc3[nH]2)CC1 ?
ALOX12 inh: -13%

What do the screens show for `O=C(CNC(=O)c1ccccc1)OCc1cc(=O)n2cc(Br)ccc2n1`?
ALOX12 inh: 0%; Mito fusion yeast: -12%; gsp agonist: 5.6µM*; gsp antag: 8%; FUS yeast rescue: inactive

What do the screens show for `O=C(O)/C=C/c1cccc2c1OCCO2`?
ALOX12 inh: 0%; Mito fusion yeast: -2%; gsp agonist: 11%; gsp antag: 16%; FUS yeast rescue: inactive

Results for CCN(CC(=O)Nc1cccc(F)c1)Cc1nc2ccccc2c(=O)[nH]1 ?
ALOX12 inh: 0%; Mito fusion yeast: -1%; gsp agonist: inconclusive; gsp antag: 32µM*; FUS yeast rescue: inactive

What do the screens show for `NC(=S)Nc1nc2ccccc2s1`?
ALOX12 inh: 6.3µM*; Mito fusion yeast: 0%; gsp agonist: -10%[15.4 µM]; gsp antag: 5%; FUS yeast rescue: inactive

Results for O=C(COc1ccc2ccc(=O)oc2c1)Nc1cccc(S(=O)(=O)N2CCCCC2)c1 ?
ALOX12 inh: 190%; Mito fusion yeast: -3%; gsp agonist: inconclusive; gsp antag: 28µM*

Results for O=C(COc1ccc(-n2cnnn2)cc1)N1CCN(S(=O)(=O)c2ccc3ccccc3c2)CC1 ?
ALOX12 inh: 45µM*

Results for CCC1CCCCN1C(=O)C1CC1 (configuration not stated) ?
ALOX12 inh: 6%

Results for COc1ccc(C(C(=O)Nc2ccc(F)cc2)N2CCN(C(=O)c3ccco3)CC2)cc1 (configuration not stated) ?
ALOX12 inh: -6%; FUS yeast rescue: inactive

What do the screens show for `O=C1/C(=C/c2ccc(Cl)cc2)SC(=S)N1CCC(=O)N1CCCCC1CCO` (configuration not stated)?
ALOX12 inh: -7%; Mito fusion yeast: -4%; gsp agonist: 1%; gsp antag: -17%; FUS yeast rescue: inactive

What do the screens show for `O=C(NC1CCCNC1)C1CCN(c2nc(-c3ccccc3)nc3c2CCC3)CC1` (configuration not stated)?
ALOX12 inh: -17%

What do the screens show for `O=C(CN1CCCC1c1cccs1)C12CC3CC(CC(C3)C1)C2` (configuration not stated)?
ALOX12 inh: 6.3µM*

What do the screens show for `O=C(NC1CC1)C12CC3CC(CC(C3)C1)C2`?
ALOX12 inh: -3%

How did COc1cccc(CC(=O)NCc2nnc3cc(-c4nc(C5CC5)no4)ccn23)c1 do in these assays?
ALOX12 inh: 28%

Results for Cc1ccc(-c2cc(C(=O)NCCCN3CCOCC3)c3ccccc3n2)cc1 ?
ALOX12 inh: -7%; Mito fusion yeast: -5%; gsp agonist: 13%[15.4 µM]; gsp antag: 9%; FUS yeast rescue: inactive
